S-ASM inh: blocks human secretory acid sphingomyelinase | placental ASM, HMU-PC fluorogenic substrate, 60 min | Potency, µM (doses to about 57.5 µM), inactives show top-dose activity change, negative = inhibition, hits mostly inhibitors | 340,000 tested, 0.006% active | AID 504937; also: potency is read from the fitted curve at half-maximal effect
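Steps: dispense placental human ASM, pin compound, wait 10 min at room temperature, add HMU-PC0 substrate at 9 uM final, incubate 60 min at 37 °C, add stop solution raising pH to 10, read fluorescence.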
MmCpn inh: blocks the Methanococcus maripaludis chaperonin Mm-Cpn. Potency, µM (doses to about 76.9 µM), without a hit: at the highest dose activity, negative = inhibition, actives largely listed as inhibitors. AID 504842. 330,000 tested, 0.031% active. purified Mm-Cpn ATPase, ADP Transcreener TR-FRET; also: potency is read from the fitted curve at half-maximal effect; % is scaled to controls: 0 for no effect and ±100 for the full control effect; nearly all actives have a fitted effect of over 80% in size
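ATPase turnover read by TR-FRET ADP competition (Eu cryptate antibody/ADP-d2, 665/590 nm): 10uM ATP final, 25nM Mm-CPN final, 30 min 37degC after 10-min compound preincubation, pH 7.4 Tris/KCl/MgCl2/DTT buffer.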
12-LOX inh: inhibitors of human 12S-lipoxygenase ALOX12 | P18054 | purified 12hLO, xylenol orange hydroperoxide absorbance | Potency, µM (titrated, usually from 108 µM), without a hit: at the top dose activity change, negative = inhibition, hits mostly inhibitors | 580,000 tested, 1.1% active | AID 1671190; also: potency is read from the fitted curve at half-maximal effect; % is scaled to controls: 0 for no effect and ±100 for the full control effect
Target sequence (P18054 whole entry, looked up): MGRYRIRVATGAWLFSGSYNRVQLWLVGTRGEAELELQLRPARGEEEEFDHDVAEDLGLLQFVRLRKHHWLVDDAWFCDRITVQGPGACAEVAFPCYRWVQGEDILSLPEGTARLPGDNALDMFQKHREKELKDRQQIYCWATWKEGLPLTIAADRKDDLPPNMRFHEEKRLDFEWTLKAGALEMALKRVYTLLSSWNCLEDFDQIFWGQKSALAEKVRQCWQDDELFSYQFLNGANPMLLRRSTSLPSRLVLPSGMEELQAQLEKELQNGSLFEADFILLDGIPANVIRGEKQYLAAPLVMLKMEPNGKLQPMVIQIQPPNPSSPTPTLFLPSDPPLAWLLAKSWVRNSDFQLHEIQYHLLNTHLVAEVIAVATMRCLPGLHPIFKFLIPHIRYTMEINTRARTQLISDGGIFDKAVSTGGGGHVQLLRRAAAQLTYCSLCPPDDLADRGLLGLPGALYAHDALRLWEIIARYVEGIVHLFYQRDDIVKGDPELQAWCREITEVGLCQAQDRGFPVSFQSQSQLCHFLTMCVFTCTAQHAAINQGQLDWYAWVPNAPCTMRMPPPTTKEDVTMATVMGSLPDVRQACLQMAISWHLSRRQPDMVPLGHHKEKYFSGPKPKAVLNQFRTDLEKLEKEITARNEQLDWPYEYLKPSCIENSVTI
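Purified human 12hLO at 150 nM in 25 mM Hepes, 0.01% Triton X-100, pH 7.0, preincubated 15 min at room temperature with compound. Reaction started with 40 uM arachidonic acid, 30 min at room temperature. Hydroperoxide measured by Fe-xylenol orange, 573/405 nm absorbance ratio.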
PINK1 modulator: modulators of PINK1 expression; 410,000 tested, 0.2% active; PINK1 immunofluorescence, high-content cytometry, 24 h; Potency, µM (doses to about 76.6 µM), for inactives: at the highest dose activation (PINK1 increase), hits mostly activators; active = well fitted activation curve with a large enough effect; inconclusive = small, poorly fitted or top-dose-only effect; cell line not stated here; also: potency is read from the fitted curve at half-maximal effect; % of control where 0% means no effect; nearly all actives have a fitted effect of over 65% in size
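Cells are seeded, rested 12 hours, then given compound at five concentrations or DMSO for 24 hours. After fixation, blocking and antibody staining, PINK1 amount and mitochondrial localization are scored; CCCP serves as control.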
CCT chaperon mod: cytosolic chaperonin activity modulation | purified chaperonin ATPase assay, HTRF ADP detection, 30 min | activity change, % (no concentration beside the values), hits read low | 360,000 tested, 0.3% active; in the data active = activity change below about -30%; also: % is scaled to controls: 0 for no effect and ±100 for the full control effect
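Nucleotide hydrolysis assay: TRiC at 20–40 nM final (set by batch activity) with 10 uM ATP, 30 min at 37 °C, in presence of 76 uM compound. Detection by competitive ADP HTRF, 30 min ambient.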
p53 reactivation: restores transcriptional activity of mutant p53; AID 504706; 320,000 tested, 0.063% active; Potency, µM (highest dose often 92.2 µM), for inactives: top-dose activity change, positive = activation, hits mostly activators; H1299 p53-A138V BP100-luciferase reporter, luminescence, 24 h; also: potency is read from the fitted curve at half-maximal effect; % of control where 0% means no effect; nearly all actives have a fitted effect of over 45% in size
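H1299 (p53-null), stable ts p53-A138V + BP100-Luc; 1000 cells/well, Opti-MEM/10% FBS; cpd 4 pt, 1:5; 24 h, 37 deg C, 5% CO2; detection reagent 10 min RT; luminescence.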
* hit, by the source's call; i = inactive; ? = inconclusive; / = no result given; ! = a repeat was not active; [ ] = another dose, or the depositor's remark. In the library only some 1.4% were active in any assay of this set; here they are far more common. Unless noted, calls follow the shape of the dose curve; as a rule, active = well fitted curve in the direction sought with a large enough effect; inconclusive = small, poorly fitted or top-dose-only effect, or another doubt; inactive = no such curve, though single readings can be large; an effect the other way counts as inactive or inconclusive.

SMILES	S-ASM inh	MmCpn inh	12-LOX inh	PINK1 modulator	CCT chaperon mod	p53 reactivation
COc1cccc(C2CN(c3ccc(F)cc3F)N=C2c2cccs2)c1OC (configuration not stated)	i	-7%	?	16%	2	-8%
C=CCN(CC=C)S(=O)(=O)c1ccc(NC(=S)NC(=O)c2ccc(-c3ccccc3)cc2)cc1	-3%	1%	3.2µM*	-2%	-2	0%
Cc1nc(SC(C)C#N)c2c(=O)n(C)c(=O)n(CC(C)C)c2n1 (configuration not stated)	/	/	-25%	/	/	/
O=C(Nc1ccccc1Cl)c1cc(-c2cccs2)on1	/	/	-18%	/	/	/
COc1ccc(C2CC(=O)Nc3c2ncn3-c2cccc(C(F)(F)F)c2)cc1OC (configuration not stated)	/	/	28µM*	/	/	/
CCC(=O)Oc1ccc2c(c1)O/C(=C\c1ccco1)C2=O	11%	-5%	25µM*	1%	-3	8%
Cc1ccccc1NC(=O)c1c(C)nn(-c2ccccc2)c1Cl	5%	0%	1%	-3%	-40*	?
COc1ccc(-c2noc([C@@H]3Cc4nc[nH]c4CN3Cc3ccc(CO)o3)n2)cc1	/	/	33%[176 µM]	/	/	/
O=C(O)Cc1cccc(OCCCN(Cc2cccc(C(F)(F)F)c2Cl)CC(c2ccccc2)c2ccccc2)c1	/	/	24µM*!	/	/	/
Cc1ccccc1OCc1nnc(SCC(=O)Nc2ccc3c(c2)oc2ccccc23)n1C	-1%	0%	-18%	13µM*	1	10%
Cc1cc(C)c(NC(=S)NC(=O)c2ccc(-c3ccccc3)cc2)c(C)c1	1%	0%	22µM*	2%	1	-7%
Nc1nc(=S)c2ncn(C3CCCCC3)c2[nH]1	1%	/	50µM*	0%	-2	/
O=S(=O)(CCN1CCN(c2ccc(O)cc2)CC1)c1ccccc1	/	/	14%	/	/	/
Cc1ccc(N2C(=O)[C@@H]3[C@H](C2=O)C2c4ccccc4C=CN2[C@@H]3C(=O)c2ccco2)c(C)c1 (some centres not stated)	4%	-5%	14µM*	0%	1	-10%
O=C(N[C@@H]1C[C@H](Cn2cc(-c3cccnc3)nn2)[C@@H](O)[C@H]1O)C1CCCC1	/	/	80%	/	/	/
O=c1[nH]c2ccc(-c3csc(Nc4ccc(F)cc4)n3)cc2o1	/	/	18µM*	/	/	/
CCOC(=O)c1cccc(C2=CC(=O)C[C@H](c3ccc(OC)cc3)C2)c1	-10%	1%	/	4%	-1	13µM*
Cc1cccc2[nH]cc(C(=O)/C(C#N)=C\c3ccccc3F)c12	/	/	-42%	/	/	/
C=CCOc1ccc(CNCc2ccco2)cc1OCC	/	/	-5%	/	/	/
COc1ccc(/C=C2\S/C(=N/S(=O)(=O)c3cccs3)NC2=O)cc1	8%	-2%	40µM*	-1%	-1	-2%
CCc1nnc(NC(=O)CSc2nc(-c3ccccc3)c(-c3ccccc3)o2)s1	6%	-2%	5%	2%	-3	11%
C#CCOc1c(Br)cc(/C=C2/C(=O)ON=C2C)cc1OCC	-3%	-2%	11µM*	-2%	-4	0%
CCCn1nc(C(=O)NC(C)c2ccc(S(N)(=O)=O)cc2)c2ccccc2c1=O (configuration not stated)	/	/	14%	/	/	/
O=C(Nc1ccccc1)N1CCCC1c1ccc(Cl)cc1 (configuration not stated)	/	/	7%	/	/	/
Cc1cccc(-n2cc[nH]c2=S)c1C	6%	-1%	50µM*	0%	-1	6%
COc1ccc(/C=C2/C(=O)ON=C2C)cc1Br	-2%	1%	?	9%	3	-6%
CCOCC1(C)COc2ccc(C(=O)Nc3ccccn3)cc2N1 (configuration not stated)	/	/	52%[176 µM]	/	/	/
COc1ccc(Nc2nc(C)c(NC(=O)c3cccc(C)c3)c(Nc3ccc(OC)cc3)n2)cc1	/	/	35µM*	/	/	/
CC(O)(c1ccc(F)c(F)c1)c1nc(/C=C/c2ccc(C(F)(F)F)cc2)cs1 (configuration not stated)	/	/	35µM*	-1%	-1	/

Screening results from PubChem.
